This is part of a sample that, as a whole, favours compounds with a hit. Of some 83,000 tested, about 20% had one in any assay.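 Single-concentration screen, 48 h exposure, 96-well plates. Endpoint: percent growth. Below 10 = active.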 A number with no mark means an inactive call. Activity calls are given as the source filed them.
Experiments:
Assay in all cases: NCI-60 one-dose screen, 48 h (100 = growth as untreated, 0 = no growth, -100 = all killed)
Conditions in all cases: 10 µM
[1] = tested on: NCI-H23 lung
[2] = tested on: NCI-H226 lung
[3] = tested on: NCI-H322M lung
[4] = tested on: HOP-62 NSCLC
[5] = tested on: NCI-H460 lung
[6] = tested on: HOP-92 NSCLC
[7] = tested on: NCI-H522 lung
[8] = tested on: A549/ATCC NSCLC
[9] = tested on: 786-0 renal
[10] = tested on: COLO 205 colon
[11] = tested on: DU-145 prostate
[12] = tested on: K-562 leukemia
[13] = tested on: MALME-3M melanoma
[14] = tested on: MDA-MB-231 breast
[15] = tested on: SF-268 CNS
[16] = tested on: SF-295 CNS
[17] = tested on: SF-539 CNS
[18] = tested on: UACC-257 melanoma
[19] = tested on: M14 melanoma

Row | Structure (SMILES) | growth [1] [%] | growth [2] | growth [3] [%] | growth [4] | growth [5] | growth [6] | growth [7] | growth [8] | growth [9] | growth [10] | growth [11] | growth [12] | growth [13] | growth [14] | growth [15] | growth [16] | growth [17] | growth [18] | growth [19]
1 | C/C(=C\c1ccc(O)cc1O)c1ccc2ccc(O)cc2[o+]1 | 45.8 | 66.2% | 78.1 | 54.9% | 56.8% | 83.8% | 55% | 91.9% | 52.9% | 116% | 25.8% | 72.7% | 56.8% | 39.6% | 116% | 80.6% | 72.4% | 84% | 73.3%
2 | CC(=O)c1cc(C(=O)c2ccc3c(c2)NC(=O)CO3)n2ccc3ccccc3c12 | 58.3 | 62.3% | 87.8 | 74.1% | 63.8% | 97.7% | 71.6% | 29.8% | 51.7% | 91.9% | 84.1% | 84.1% | -5.58% (active) | 29.9% | 79% | 98.9% | 31.9% | 86.1% | 65.1%
3 | COC1=C[C@@]23CCC(=O)N2CCc2cc4c(cc2[C@H]3[C@H]1OC(=O)C(C)(C)O)OCO4 | 95.6 | 93.2% | 101 | 89.2% | 115% | 92% | 95.6% | 102% | 95.7% | 120% | 108% | 107% | 102% | 94.9% | 104% | 95.8% | 93.6% | 104% | 102%
4 | COc1cc2c3c(n(CCCNC(C)C)c(=O)c2cc1OC)-c1nc2c(cc1C3=O)OCO2 | 16.5 | -32.2% (active) | 60.3 | 5.84% (active) | -74.2% (active) | 66.5% | 50.9% | -62.8% (active) | -78.3% (active) | -67.6% (active) | 8.46% (active) | 2.95% (active) | -92.3% (active) | -90.5% (active) | -72.5% (active) | 11.7% | -6.71% (active) | -30.4% (active) | -48.8% (active)
5 | CCOc1ccc(/C=N/NC(=O)Cn2nc(Cc3ccc([N+](=O)[O-])cc3)c3onc(C)c3c2=O)cc1 | 28.8 | -21.1% (active) | 29.4 | -17.3% (active) | -9.53% (active) | -44.6% (active) | 47.6% | -23.6% (active) | -79.7% (active) | 53.7% | -15.2% (active) | 62.5% | -2.13% (active) | -19.9% (active) | -8.68% (active) | 1.32% (active) | -64.5% (active) | 70.3% | 50.9%
6 | CN1CCc2c(sc3ncnc(N/N=C/c4ccc5ccccc5c4)c23)C1 | 66.1 | 86.1% | 97 | 82% | 0.259% (active) | 89.2% | 83.9% | 42.7% | 51% | 36.3% | 68.8% | 13.9% | 91.2% | 48% | 68.9% | 53.9% | 29.1% | 107% | 82%
7 | CC(=O)Nc1ccc(-c2cn(-c3cccc(C(=O)Nc4ccc(F)c(C(F)(F)F)c4)c3)nn2)cn1 | 23.6 | 26.4% | 54.3 | 87.7% | -47.1% (active) | 65.6% | 62.3% | 54.3% | 79.9% | 46% | 42.5% | 10.9% | 2.13% (active) | -4.26% (active) | 68.8% | 29.4% | 22.7% | 90.4% | 62.6%
8 | O=C(CNc1nc(-c2ccccc2)cs1)Nc1cccc(Cl)c1 | 28.4 | 44.8% | 62.3 | 46.6% | 44.8% | -5.42% (active) | 4.23% (active) | 38.7% | 54.6% | 40.3% | 53.5% | 19.6% | 64.1% | 30.8% | 30.6% | 22.4% | 42.3% | 62.9% | 34%

Reference: PubChem BioAssay (NCI)
